Results filed as inconclusive are left out. A call without a number means that no potency is given here. Activity calls are given as the source filed them. Calls come from the whole dose curve; as a rule, active = well fitted curve in the direction sought with a large enough effect; inconclusive = small, poorly fitted or top-dose-only effect, or another doubt; inactive = no such curve, though single readings can be large; an effect the other way counts as inactive or inconclusive.
Experiments:
[1] = tested on: C33A; assay: Primary qHTS to identify gynecologic anti-cancer compounds using libraries of approved drugs and bioactive compounds (AID 1345084); settings: Gynecologic cancer cell panel viability, ATPlite luminescence, 48 h; series mostly up to 57.5 µM; note: nearly all actives have a fitted effect of over 55% in size
Summary of the method: (§1)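 Five-point cytotoxicity, 48 h drug exposure at 37 C, 5% CO2, on cells seeded 16 h beforehand. ATP content read by ATPlite luminescence.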

[2] = tested on: CASKI; assay: as above; settings: Gynecologic cancer cell panel viability, ATPlite luminescence, 48 h; series mostly up to 57.5 µM
Summary of the method: as §1

[3] = tested on: Es-2; assay: as above; settings: Gynecologic cancer cell panel viability, ATPlite luminescence, 48 h; series mostly up to 57.5 µM
Summary of the method: as §1

[4] = tested on: HeLa; assay: as above; settings: Gynecologic cancer cell panel viability, ATPlite luminescence, 48 h; series mostly up to 57.5 µM
Summary of the method: as §1

[5] = tested on: Hek293T; assay: as above; settings: Gynecologic cancer cell panel viability, ATPlite luminescence, 48 h, control line for the selectivity index; series mostly up to 57.5 µM
Summary of the method: as §1

[6] = tested on: JEG-3; assay: as above; settings: Gynecologic cancer cell panel viability, ATPlite luminescence, 48 h; series mostly up to 57.5 µM
Summary of the method: as §1

[7] = tested on: PA-1; assay: as above; settings: Gynecologic cancer cell panel viability, ATPlite luminescence, 48 h; series mostly up to 57.5 µM
Summary of the method: as §1

[8] = tested on: OV90; assay: as above; settings: Gynecologic cancer cell panel viability, ATPlite luminescence, 48 h; series mostly up to 57.5 µM
Summary of the method: as §1

[9] = tested on: CAOV3; assay: as above; settings: Gynecologic cancer cell panel viability, ATPlite luminescence, 48 h; series mostly up to 57.5 µM
Summary of the method: as §1

[10] = tested on: WaGa; assay: qHTS assay to identify novel small-molecules to repurpose for Merkel cell carcinoma treatment (AID 1296009); settings: MCC and control cell lines, CellTiter-Glo viability, 72 h; series mostly up to 46 µM; note: nearly all actives have a fitted effect of over 60% in size
Summary of the method: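 Dose-response viability screen; 72 hr exposure at 37 degree celsius; CellTiter-Glo added, 10 min room temperature, luminescence read; RLUs scaled between no-cell and DMSO wells.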
Potency is the fitted concentration of half-maximal effect.

Row | Structure (SMILES) | Potency [1] | Potency [2] | Potency [3] | Potency [4] | Potency [5] | Potency [6] | Potency [7] | Potency [8] | Potency [9] | Potency [10]
1 | CCOP(=O)(NC(C)C)Oc1ccc(SC)c(C)c1 (stereo not drawn) | inactive | inactive | inactive | inactive | inactive | inactive | inactive | – | – | –
2 | CCC1(CCC(C)C)C(=O)NC(=O)NC1=O | inactive | inactive | inactive | – | inactive | inactive | inactive | inactive | – | –
3 | COC1=C[C@@H]2[C@@H]3Cc4ccc(OC)c(O)c4[C@]2(CCN3C)CC1=O | inactive | inactive | inactive | inactive | inactive | inactive | inactive | inactive | – | –
4 | C/C=C(/C)C(=O)O[C@H]1C(C)=C2[C@H]([C@@H]1OC(=O)CCCCCCC)[C@@](C)(OC(C)=O)C[C@H](OC(=O)CCC)[C@@]1(O)[C@H]2OC(=O)[C@@]1(C)O | 20 µM (active) | – | 0.316 µM (active) | 0.447 µM (active) | – | 0.447 µM (active) | 0.158 µM (active) | – | – | –
5 | CCOC(=O)Nc1ccc(NCc2ccc(F)cc2)cc1N | inactive | inactive | inactive | inactive | inactive | inactive | inactive | inactive | inactive | –
6 | CCCCCCCCCCCCCCCC[N+](C)(C)C | – | 20 µM (active) | – | – | – | – | – | – | 8.91 µM (active) | 2.37 µM (active)
7 | ClC1=C(Cl)[C@]2(Cl)[C@@H]3[C@@H]4C[C@@H]([C@H]5O[C@@H]45)[C@@H]3[C@@]1(Cl)C2(Cl)Cl | inactive | inactive | inactive | inactive | inactive | inactive | inactive | – | – | –
8 | COc1ccc(C(c2ccc(OC)cc2)C(Cl)(Cl)Cl)cc1 | inactive | – | inactive | – | inactive | inactive | inactive | – | – | –
9 | Nc1ccc(N=Nc2ccccc2)cc1 | – | – | – | – | – | – | – | 39.8 µM (active) | 35.5 µM (active) | –

Reference: PubChem BioAssay (NCATS)
